Structures can show the parent of a compound that is named as a salt. Values without a mark were called inactive.
System: primary human hepatic stellate cells (donor 1)
Test: COL1A1 mRNA fold change vs DMSO (normalised to PSMB2); higher = more COL1A1 expression, active = hit call of the paper
Conditions: 48 h
Description: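 Secondary qRT-PCR screen in primary human HSCs (donor 1), 384-well plates, with compounds dispensed in quadruplicate and incubated for 48 h. Cells-to-CT lysates were used for multiplexed TaqMan qPCR of ACTA2 or COL1A1 with PSMB2 as reference. Fold changes versus DMSO come from a linear model (Ct_gene ~ Ct_PSMB2 + plate + chemical). A hit is defined as COL1A1 and ACTA2 FC <0.5 (FDR <0.05) with PSMB2 between 0.2 and 2.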

| Structure (SMILES) | COL1A1 mRNA fold change |
| --- | --- |
| N=C(N)SCCc1ccc(OCc2ccc([N+](=O)[O-])cc2)cc1 [KB-R7943 mesylate] (33.3333 µM) | 0.168 (active) |
| CN1CCN(Cc2ccc(-c3cnc4[nH]cc(-c5ccc6[nH]ccc6c5)c4c3)cc2)CC1 (6.66667 µM) | 0.0518 (active) |
| CCNC(=O)c1noc(-c2cc(C(C)C)c(O)cc2O)c1-c1ccc(CN2CCOCC2)cc1 (11.1 µM) | 1.09 |
| CCCSc1ccc2[nH]c(NC(=O)OC)nc2c1 [Albendazole] (33.3333 µM) | 0.881 |
| OCCN1CCN(CCCN2c3ccccc3Sc3ccc(C(F)(F)F)cc32)CC1 (33.3333 µM) | 0.0645 |
| COc1ccc(NS(=O)(=O)c2sc3ccc(Cl)cc3c2C)cc1N1CCNCC1 (33.3333 µM) | 0.0858 (active) |
| CN1CCC(CNc2ccc3ncc(-c4cccc(OC(F)(F)F)c4)n3n2)CC1 (6.66667 µM) | 0.552 |
| CS(=O)(=O)CCNCc1ccc(-c2ccc3ncnc(Nc4ccc(OCc5cccc(F)c5)c(Cl)c4)c3c2)o1 (6.66667 µM) | 1.41 |
| CN1CCC(Nc2ncc3ncnc(Nc4ccc(F)c(Cl)c4)c3n2)CC1 [BIBX 1382 dihydrochloride] (33.3333 µM) | 0.00366 |
| Cc1nc(Nc2ncc(C(=O)Nc3c(C)cccc3Cl)s2)cc(N2CCN(CCO)CC2)n1 (33.3333 µM) | 0.446 (active) |
| NC(N)=NC(=O)c1nc(Cl)c(N2CCCCCC2)nc1N [5-(N,N-hexamethylene)amiloride] (33.3333 µM) | 0.0273 (active) |
| O=C1NCN(c2ccccc2)C12CCN(CCCC(c1ccc(F)cc1)c1ccc(F)cc1)CC2 [Fluspirilene] (14.0333 µM) | 0.695 |
| CN1CCC(NC(=O)c2cc(-c3c(O)cc(O)cc3Oc3ccc([N+](=O)[O-])cc3)on2)CC1 (33.3333 µM) | 1.15 |
| O=S(=O)(NCCNC/C=C/c1ccc(Br)cc1)c1cccc2cnccc12 [H-89, Dihydrochloride] (11.1 µM) | 0.594 |
| CCOC(=O)C1=C(COCCN)NC(C)=C(C(=O)OC)C1c1ccccc1Cl (stereo not given) (33.3333 µM) | 0.437 (active) |
| CN(C)CCCCC(=O)Nc1ccc(NC(=S)NC(=O)c2ccc(C(C)(C)C)cc2)cc1 [Tenovin-6] (33.3333 µM) | 0.00938 |
| C[C@]12CC[C@H](O)CC1=CC[C@@H]1[C@@H]2CC[C@]2(C)C(n3cnc4ccccc43)=CC[C@@H]12 [Galeterone] (33.3333 µM) | 0.0557 |
| CNCCC(Oc1ccc(C(F)(F)F)cc1)c1ccccc1 (stereo not given) [Fluoxetine hydrochloride] (33.3333 µM) | 0.114 (active) |
| O=C(Nc1cc(C(F)(F)F)cc(C(F)(F)F)c1)c1cc(Cl)ccc1O (33.3333 µM) | 0.203 (active) |
| CCC/C=C\C=C/C(=O)N[C@@H](CC(N)=O)C(=O)NC(CC(N)=O)C(=O)N[C@@H](C(=O)N[C@H](CCCN)C(=O)N[C@@H](C(=O)N[C@@H](C(=O)N[C@@H](C(=O)N[C@H](C(=O)N[C@@H](Cc1ccccc1)C(=O)N[C@H](CCCN)C(=O)NC(C(=O)N[C@H](C(=O)NC(C(=O)NCC(=O)N[C@@H](CC(C)C)C(=O)N[C@H](C)C(=O)NC(C(=O)O)C1CCC(O)C(Cl)C1)C1CCC(O)CC1)[C@H](C)O)C1CCC(O)CC1)[C@H](C)O)C1CCC(O)CC1)C1CCC(O)CC1)[C@H](C)O)C1CCC(O)CC1 (stereo not given in full) (33.3333 µM) | 1.59 |

| Structure (SMILES) | COL1A1 mRNA fold change |
| --- | --- |
| Cc1cc(C(=O)Nc2cc(Nc3ccc4c(/C=C/c5ccccn5)n[nH]c4c3)ccc2F)n(C)n1 (33.3333 µM) | 0.363 (active) |
| C#C[C@]1(O)CC[C@H]2[C@@H]3CCC4=Cc5oncc5C[C@]4(C)[C@H]3CC[C@@]21C [Danazol] (33.3333 µM) | 0.0336 (active) |
| CN1CCN2c3ccccc3Cc3ccccc3C2C1 (stereo not given) [Mianserin hcl] (25.2333 µM) | 0.529 |
| C[C@@H]1CN(CCCn2c3ccccc3c3ccccc32)C[C@H](C)N1 [Rimcazole dihydrochloride] (33.3333 µM) | 0.14 |
| CCCCCCCCc1ccc(CCC(N)(CO)CO)cc1 [Fingolimod (FTY720) HCl] (11.1 µM) | 0.392 |
| O=C1Nc2ccccc2/C1=C1/Nc2ccccc2C1=O [Indirubin] (63.5333 µM) | 0.897 |
| CN(C)C/C=C(/c1ccc(Br)cc1)c1cccnc1 [Zimelidine dihydrochloride] (11.1 µM) | 2.1 |
| Cc1ccc2c(c1)c1c3n2CCNC3CCC1 (stereo not given) [Pirlindole mesylate] (20.6667 µM) | 0.473 |
| CCN(CC)CCOc1ccc(Cc2ccccc2)cc1 [DPPE fumarate] (33.3333 µM) | 0.51 |
| CC#CCOC(=O)c1c(C)nc2sc3c(c2c1N)CCC(O)C3 (stereo not given) (33.3333 µM) | 2.5 |
| Cc1ccc(S(=O)(=O)/C=C/C#N)cc1 (33.3333 µM) | 0.394 |
| [O-][S+](c1ccccc1)c1ccc2nnnn2n1 (stereo not given) (33.3333 µM) | 0.0868 |
| COC(=O)C[C@](O)(CCCC(C)(C)O)C(=O)O[C@@H]1C(OC)=C[C@]23CCCN2CCc2cc4c(cc2[C@H]13)OCO4 [Homoharringtonine] (33.3333 µM) | 0.0354 (active) |
| CC[C@@H]1C(=O)N(C)c2cnc(Nc3ccc(C(=O)NC4CCN(C)CC4)cc3OC)nc2N1C1CCCC1 (33.3333 µM) | 0.0466 |
| CNCCCC1c2ccccc2C=Cc2ccccc21 [Protryptyline hydrochloride] (22.2333 µM) | 0.548 |
| c1cc(OCCN2CCCCC2)cc(-c2n[nH]c3ccc(-c4nnc[nH]4)cc23)c1 (33.3333 µM) | 0.105 (active) |
| CCN(CC)CCCCNc1ncc2cc(-c3c(Cl)cccc3Cl)c(NC(=O)NC(C)(C)C)nc2n1 (33.3333 µM) | 0.425 (active) |
| CCN(CC)CCNC(=O)c1c(C)[nH]c(/C=C2\C(=O)Nc3ccc(F)cc32)c1C (6.66667 µM) | 0.664 |
| Clc1ccccc1CNCC1CCC(CNCc2ccccc2Cl)CC1 (stereo not given) (33.3333 µM) | 0.055 |
| NS(=O)(=O)C#Cc1ccccc1 [Pifithrin->m] (33.3333 µM) | 0.18 |
